Reference: the supplement of paper PMC6089552
Screen size: about 3,200 compounds; about 300 (9.4%) showed activity. What follows is part of a selection rich in actives, with near analogues and random picks from the rest.

System: A673/TR/shEF
Assay: cell viability (LOESS-normalised, relative to median of negative controls) (log2 ratio); higher = more viable cells (less compound effect), active = hit call of the paper (over 3 MAD below the median)
Conditions: treatment time: 72 h
In short: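 A673/TR/shEF Ewing sarcoma cells (1,500 per well, 384-well plates) were grown with or without doxycycline to induce EWS-FLI1 shRNA knockdown, starting 24 h before compounds. Library compounds at two or more concentrations, with DMSO controls, were added for three days. Cell viability was read by CellTiter-Glo luminescence on an Envision reader, then LOESS-corrected per plate, divided by the median of negative controls and log2-transformed. Hits were wells at least three median absolute deviations from the median of all screened wells.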

[1] = 0.25 µM, library screen: screen1, EWS-FLI1 expression: high (no doxycycline)
[2] = 0.25 µM, library screen: screen1, EWS-FLI1 expression: low (doxycycline-induced shRNA knockdown)
[3] = 2.5 µM, library screen: screen1, EWS-FLI1 expression: high (no doxycycline)
[4] = 2.5 µM, library screen: screen1, EWS-FLI1 expression: low (doxycycline-induced shRNA knockdown)
[5] = 0.103 µM, library screen: screen3, EWS-FLI1 expression: high (no doxycycline)
[6] = 0.103 µM, library screen: screen3, EWS-FLI1 expression: low (doxycycline-induced shRNA knockdown)
[7] = 0.308 µM, library screen: screen3, EWS-FLI1 expression: high (no doxycycline)
[8] = 0.308 µM, library screen: screen3, EWS-FLI1 expression: low (doxycycline-induced shRNA knockdown)
[9] = 0.926 µM, library screen: screen3, EWS-FLI1 expression: high (no doxycycline)
[10] = 0.926 µM, library screen: screen3, EWS-FLI1 expression: low (doxycycline-induced shRNA knockdown)
[11] = 2.8 µM, library screen: screen3, EWS-FLI1 expression: high (no doxycycline)
[12] = 2.8 µM, library screen: screen3, EWS-FLI1 expression: low (doxycycline-induced shRNA knockdown)
[13] = 8.3 µM, library screen: screen3, EWS-FLI1 expression: high (no doxycycline)
[14] = 8.3 µM, library screen: screen3, EWS-FLI1 expression: low (doxycycline-induced shRNA knockdown)
[15] = 25 µM, library screen: screen3, EWS-FLI1 expression: high (no doxycycline)
[16] = 25 µM, library screen: screen3, EWS-FLI1 expression: low (doxycycline-induced shRNA knockdown)
[17] = 0.25 µM, library screen: screen2, EWS-FLI1 expression: high (no doxycycline)
[18] = 0.25 µM, library screen: screen2, EWS-FLI1 expression: low (doxycycline-induced shRNA knockdown)
[19] = 2.5 µM, library screen: screen2, EWS-FLI1 expression: high (no doxycycline)
[20] = 2.5 µM, library screen: screen2, EWS-FLI1 expression: low (doxycycline-induced shRNA knockdown)
[21] = 0.025 µM, library screen: screen1, EWS-FLI1 expression: high (no doxycycline)
[22] = 0.025 µM, library screen: screen1, EWS-FLI1 expression: low (doxycycline-induced shRNA knockdown)
[23] = 25 µM, library screen: screen1, EWS-FLI1 expression: high (no doxycycline)
[24] = 25 µM, library screen: screen1, EWS-FLI1 expression: low (doxycycline-induced shRNA knockdown)

Measured: cell viability (log2)

COc1ccccc1/C=C1\SC(=S)N(C2CCS(=O)(=O)C2)C1=O (stereo not given)
inactive: [1] 0.0633 | [2] 0.0907 | [3] 0.0733 | [4] 0.0539

COc1ccc(OC)c(CN2CCN(Cc3cccnc3)CC2)c1
inactive: [1] 0.114 | [2] 0.038 | [3] 0.0976 | [4] -0.0472

N/C(=N/c1nc2ccccc2o1)NC(=O)Nc1ccccc1
inactive: [1] 0.05 | [2] 0.11 | [3] 0.0784 | [4] 0.171

NCC1COc2ccccc2O1 (stereo not given)
inactive: [1] 0.104 | [2] -0.0116 | [3] 0.0686 | [4] 0.0513

COc1cccc(C=CC(=O)O)c1C(C)C
inactive: [1] 0.0613 | [2] 0.0863 | [3] 0.0736 | [4] 0.0985

CCC(=O)OC1[C@@H]2CC3=C4CC(=O)O[C@@H](c5ccoc5)[C@]4(C)CCC3[C@@](C)(C2=O)[C@@H](CC(=O)OC)C1(C)C (stereo not given in full)
inactive: [1] 0.0873 | [2] -0.00184 | [3] 0.0649 | [4] 0.122

NCCC(=O)N[C@@H](Cc1cnc[nH]1)C(=O)O
inactive: [1] 0.026 | [2] 0.0201 | [3] 0.0679 | [4] 0.084

CC(C)n1c(/C=C/C(O)CC(O)CC(=O)O)c(-c2ccc(F)cc2)c2ccccc21 (stereo not given)
inactive: [5] 0.107 | [6] 0.0332 | [7] 0.201 | [8] 0.108 | [9] 0.169 | [10] 0.0801 | [11] 0.0218 | [12] -0.0661
active: [13] -0.668 | [14] -0.538 | [15] -2.7 | [16] -1.87

CC(C)c1c(C(=O)Nc2ccccc2)c(-c2ccccc2)c(-c2ccc(F)cc2)n1CC[C@@H](O)C[C@@H](O)CC(=O)O
inactive: [1] 0.091 | [2] 0.0242 | [3] 0.147 | [4] -0.0132

O=C(O)C[C@H](O)C[C@H](O)/C=C/c1c(C2CC2)nc2ccccc2c1-c1ccc(F)cc1
inactive: [5] 0.0626 | [6] -0.0656 | [7] -0.114 | [8] -0.0155
active: [9] -0.533 | [10] -0.345 | [11] -1.53 | [12] -0.986 | [13] -2.09 | [14] -1.25 | [15] -3.51 | [16] -3.56

O=C1O[C@H]([C@@H](O)CO)C([O-])=C1[O-].[Ca+2]
inactive: [1] 0.0808 | [2] 0.0736 | [3] 0.131 | [4] 0.127

CC1=C(C(=O)Nc2ccccc2Cl)C(c2ccccc2Cl)NC(=S)N1 (stereo not given)
inactive: [1] 0.0969 | [2] 0.0233 | [3] 0.106 | [4] 0.0823

CCc1c(C)c(C#N)c2nc3ccccc3n2c1-n1ccnc1C
inactive: [1] 0.109 | [2] 0.0379 | [3] 0.104 | [4] 0.136

CC(=O)Oc1ccc2c(c1)CC[C@@H]1[C@@H]2CC[C@]2(C)[C@@H](O)CC[C@@H]12
inactive: [1] 0.103 | [2] -0.00729 | [3] 0.0771 | [4] 0.0723

COc1c(O)cc(O)c2c(=O)c(-c3ccc(O)cc3)coc12
inactive: [1] 0.0728 | [2] 0.0747 | [3] 0.145 | [4] 0.165

COc1c/c(=C2\C=c3ccccc3=N2)[nH]/c1=C\c1[nH]c(C)cc1C
active: [7] -0.218 | [8] -0.107 | [9] -0.709 | [10] -0.236 | [11] -2.64 | [12] -1.14 | [13] -3.15 | [14] -1.55 | [15] -4.31 | [16] -2.5
inactive: [5] -0.00852 | [6] -0.0389

COc1nc(N/N=C/c2ccccc2F)nc(N2CCCCC2)n1
inactive: [1] 0.0265 | [2] 0.00454 | [3] 0.104 | [4] -0.0151

NC(Cc1ccc(F)cc1)C(=O)O (stereo not given)
inactive: 0.025 µM, library screen: screen2, EWS-FLI1 expression: high (no doxycycline) 0.118 | 0.025 µM, library screen: screen2, EWS-FLI1 expression: low (doxycycline-induced shRNA knockdown) 0.0851 | [1] 0.119 | [2] 0.172 | [17] 0.158 | [18] 0.0689 | [3] 0.144 | [4] 0.0179 | [19] 0.2 | [20] 0.0773 | 25 µM, library screen: screen2, EWS-FLI1 expression: high (no doxycycline) 0.0209 | 25 µM, library screen: screen2, EWS-FLI1 expression: low (doxycycline-induced shRNA knockdown) 0.0999

CSCCC(NC=O)C(=O)NC(C)C(=O)O (stereo not given)
inactive: [1] 0.11 | [2] 0.0779 | [3] 0.177 | [4] 0.154

O=C1c2c(O)ccc(O)c2C(=O)c2c(NCCNCCO)ccc(NCCNCCO)c21
active: [5] -0.962 | [6] -0.246 | [1] -1.93 | [2] -0.576 | [17] -2.25 | [18] -0.221 | [7] -1.25 | [8] -0.351 | [9] -1.51 | [10] -0.325 | [3] -4.22 | [4] -3.67 | [19] -2.87 | [20] -0.985 | [11] -2.02 | [12] -0.758 | [13] -3.96 | [14] -3.09 | [15] -4.26 | [16] -4.25

O=C1c2cccc(O)c2C(=O)c2c(O)cccc21
inactive: [1] 0.127 | [2] 0.109 | [3] 0.149 | [4] 0.271

O=C1c2ccc(O)c(O)c2C(=O)c2c(O)ccc(O)c21
inactive: [1] 0.0226 | [2] 0.0878 | [3] 0.117 | [4] -0.00838

NC(N)=NCCC[C@H](N[C@H](CCC(=O)O)C(=O)O)C(=O)O
inactive: [1] 0.0848 | [2] 0.0238 | [3] 0.123 | [4] 0.0291

O=P(O)(O)C(O)c1ccc2ccccc2c1 (stereo not given)
inactive: [21] 0.0997 | [22] 0.0649 | [1] 0.143 | [2] -0.0248 | [3] 0.0554 | [4] 0.0311 | [23] 0.0292 | [24] 0.0551

C=CC(=O)c1ccc2ccccc2c1
active: [3] -0.264 | [23] -0.287
0.286: [1]
0.279: [21]
inactive: [22] 0.0903 | [2] 0.00371 | [4] 0.198 | [24] -0.0301

C/C(=C\C(=O)Nc1ccccc1C(=O)O)c1ccc2ccccc2c1
inactive: [5] 0.0459 | [6] 0.0279 | [7] -0.00745 | [8] -0.00325 | [9] -0.0219 | [10] 0.0436 | [11] 0.00499 | [12] -1.3e-05 | [13] -0.0171 | [14] 0.0177 | [15] 0.0665 | [16] 0.0416

NC(=O)c1cc[n+](CC2=C(C(=O)O)N3C(=O)[C@@H](NC(=O)C(c4ccccc4)S(=O)(=O)O)[C@H]3SC2)cc1 (stereo not given in full)
inactive: [1] -0.0396 | [2] 0.081 | [3] -0.00797 | [4] 0.0119

CN1CCN(c2nc3ccccn3c(=O)c2/C=C2\SC(=S)N(C)C2=O)CC1
inactive: [1] 0.017 | [2] -0.00298 | [3] 0.0372 | [4] -0.00837

COc1ccc(-c2cc(=O)c3c(O)c(OC)c(OC)cc3o2)cc1O
inactive: [1] -0.076 | [2] -0.0378 | [4] -0.145
active: [3] -0.654

COc1cc(O)c2c(=O)cc(-c3ccc(OC)c(O)c3)oc2c1
inactive: [1] 0.0474 | [2] 0.00819 | [3] 0.132 | [4] 0.0369

COc1ccc(-c2cc(=O)c3c(O)cc(O[C@@H]4O[C@H](CO[C@@H]5O[C@@H](C)[C@H](O)[C@@H](O)[C@H]5O)[C@@H](O)[C@H](O)[C@H]4O)cc3o2)cc1O
active: [1] -0.0892 | [3] -0.0968
inactive: [2] 0.0382 | [4] 0.0709

COc1ccc(-c2cc(=O)c3c(O)cc(O[C@@H]4O[C@H](CO[C@@H]5O[C@@H](C)[C@H](O)[C@@H](O)[C@H]5O)[C@@H](O)[C@H](O)[C@H]4O)cc3o2)cc1
inactive: [1] 0.0703 | [2] 0.0696 | [3] 0.0879 | [4] 0.0994

COc1ccc(-c2cc(=O)c3c(O)c(OC)c(OC4OC(COC5OC(C)C(O)C(O)C5O)C(O)C(O)C4O)cc3o2)cc1 (stereo not given)
inactive: [1] 0.0877 | [2] 0.0838 | [3] 0.171 | [4] 0.116

COc1ccc(-c2cc(=O)c3c(O)cc(O)cc3o2)cc1O
inactive: [1] -0.0193 | [2] -0.536 | [3] -0.0793 | [4] 0.0681

COC(=O)C(O)[C@H]1C(C)(C)[C@@H](OC(C)=O)[C@@H]2CC3=C4CC(=O)O[C@@H](c5ccoc5)[C@]4(C)CCC3[C@@]1(C)C2=O (stereo not given in full)
inactive: [1] 0.11 | [2] 0.119 | [3] 0.15 | [4] 0.0885

CC(=O)O[C@H]1CC[C@@]2(C)C(=CC[C@H]3[C@@H]4CC[C@H]([C@H](C)CCCC(C)C)[C@@]4(C)CC[C@@H]32)C1
inactive: [1] 0.0694 | [2] 0.0487 | [3] 0.14 | [4] 0.0189

O=C(O)C1CC(C2CCCCN2)CN2CCCCC12 (stereo not given)
inactive: [1] 0.039 | [2] 0.0346 | [3] 0.146 | [4] 0.0208

CC(N)=NCCC[C@H](N)C(=O)O
inactive: [17] 0.0627 | [18] 0.0753 | [19] -0.0275 | [20] 0.0731

COc1ccccc1CNC(=O)CN(c1ccc(Cl)cc1)S(C)(=O)=O
inactive: [1] -0.0129 | [2] 0.0689 | [3] 0.0751 | [4] 0.0379
